Article PMC4336329 (PLoS ONE, 2015)
In all, about 310,000 compounds went through this assay and about 14,000 (4.5%) showed an effect of 50% or more. The effect is printed as a negative number. The list comes from a sample in which strong results are over-represented; it also holds similar structures and randomly drawn compounds.

biological target: human ether-à-go-go-related gene (hERG) potassium channel (human, UniProt Q12809); assay: primary screen, population patch clamp on CHO cells stably expressing hERG; higher = less effect of the substance
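Note: peak tail current of the secondary pulse compared with the same well before compound.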

human ether-à-go-go-related gene (hERG) potassium channel, sequence (Q12809 whole entry, looked up): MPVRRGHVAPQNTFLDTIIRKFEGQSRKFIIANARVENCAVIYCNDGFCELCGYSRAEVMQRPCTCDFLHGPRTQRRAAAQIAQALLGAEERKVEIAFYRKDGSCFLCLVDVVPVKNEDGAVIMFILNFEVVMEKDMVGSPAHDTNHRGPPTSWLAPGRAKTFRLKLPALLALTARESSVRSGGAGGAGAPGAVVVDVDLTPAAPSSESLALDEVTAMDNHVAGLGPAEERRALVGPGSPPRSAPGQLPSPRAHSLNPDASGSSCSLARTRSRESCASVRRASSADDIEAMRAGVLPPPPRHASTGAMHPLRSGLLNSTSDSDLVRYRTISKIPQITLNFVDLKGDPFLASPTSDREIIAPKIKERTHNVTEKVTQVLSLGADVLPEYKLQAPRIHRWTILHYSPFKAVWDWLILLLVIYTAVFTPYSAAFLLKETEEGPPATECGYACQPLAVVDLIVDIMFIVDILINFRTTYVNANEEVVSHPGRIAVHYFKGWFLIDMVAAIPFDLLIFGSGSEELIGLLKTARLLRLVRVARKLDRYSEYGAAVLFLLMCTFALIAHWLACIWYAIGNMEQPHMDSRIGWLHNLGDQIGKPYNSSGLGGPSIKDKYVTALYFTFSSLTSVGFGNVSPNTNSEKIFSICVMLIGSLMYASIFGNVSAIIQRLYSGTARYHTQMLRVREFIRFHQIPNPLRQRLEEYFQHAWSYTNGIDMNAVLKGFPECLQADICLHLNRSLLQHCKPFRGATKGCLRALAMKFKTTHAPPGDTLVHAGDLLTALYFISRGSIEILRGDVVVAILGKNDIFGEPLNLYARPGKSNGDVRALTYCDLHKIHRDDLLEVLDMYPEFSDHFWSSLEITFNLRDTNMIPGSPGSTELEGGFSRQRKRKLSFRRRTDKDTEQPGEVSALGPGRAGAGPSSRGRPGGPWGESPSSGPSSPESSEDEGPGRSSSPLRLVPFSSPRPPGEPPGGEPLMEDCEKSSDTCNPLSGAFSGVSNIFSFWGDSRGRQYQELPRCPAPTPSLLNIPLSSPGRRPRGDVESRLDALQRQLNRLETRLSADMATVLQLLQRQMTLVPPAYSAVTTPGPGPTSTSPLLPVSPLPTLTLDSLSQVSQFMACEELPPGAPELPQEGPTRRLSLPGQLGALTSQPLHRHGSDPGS

Row | Structure (SMILES) | hERG current change (%, negative = inhibition) at 10uM
1 | CCOc1ccccc1CNC(=O)c1ccc2nc(N3CCOCC3)sc2c1 | -47.5%
2 | CC(C)C[C@@H](CO)N1CCN(CCCc2ccccc2)CCC1=O | -31.1%
3 | COC(=O)c1cc(C(=O)OCC(=O)NC2CCCCCCC2)cc([N+](=O)[O-])c1 | -7.58%
4 | Cc1ccc(CNC(=O)CN2CCCC(C)C2)cc1 (stereo not drawn) | -29.7%
5 | COc1ccc(NCc2nnc(SCC(=O)Nc3ccc(OC)cc3OC)o2)cc1 | -9.35%
6 | O=C(c1ccc2ccccc2n1)N1CCN(c2ccccc2)CC1 | -3.81%
7 | O=C(NC1CCCC1)C(c1ccncc1)N(C(=O)c1ccco1)c1ccc(Cl)cc1 (stereo not drawn) | -4.59%
8 | COCCCNC(=O)c1ccc(CS(=O)(=O)c2ccc(OC)cc2)o1 | 5.86%
9 | O=C(c1cc2cc(F)ccc2[nH]1)N1CCN(Cc2ccc3c(c2)OCO3)CC1 | -0.31%
10 | CCn1cc(CN2CCCC(C(=O)c3ccc(-c4ccccc4)c(F)c3)C2)cn1 (stereo not drawn) | -57.6%
11 | Cl.O=C(O)C1CCN(Cc2ccccn2)CC1 | 16.2%
12 | O=C(NCC(c1ccco1)N1CCc2ccccc21)c1c(F)cccc1F (stereo not drawn) | -7.53%
13 | OCCC1CN(CC(c2ccccc2)c2ccccc2)CCN1C1CCCC1 (stereo not drawn) | -71.2%
14 | COc1ccc(C(CNC(=O)c2ccc(OC)c(S(=O)(=O)N3CCCC3)c2)N2CCCC2)cc1 (stereo not drawn) | 9.12%
15 | Cc1nn(Cc2c(Cl)cccc2Cl)c(Cl)c1C(=O)O | 14.4%
16 | CCNC(=O)NC(=O)C(C)OC(=O)Cc1coc2cc3c(cc12)CCC3 (stereo not drawn) | 26.6%
17 | C=CCn1c(SCC(=O)Nc2cc(C)on2)nc2sc(C)c(C)c2c1=O | -0.759%
18 | O=C(CNC(=O)c1ccco1)N/N=C/c1cccs1 | 14.9%
19 | Cc1cc(C)nc(Nc2nc(C)c3cc4c(cc3n2)OCO4)n1 | -3.78%
20 | COc1ccc(CN(CCc2ccccc2)Cc2ccccc2)cc1OC.O=C(O)C(=O)O | -9.99%
21 | O=C(N/N=C(\c1ccccc1)c1cccnc1)c1cccc(F)c1 | -61.5%
22 | CCOC(=O)Cc1cc(=O)n2[nH]c(-c3ccc(Cl)cc3)cc2n1 | -20.4%
23 | COc1cccc(-n2ccnc2SCC(=O)Nc2cc(C)on2)c1 | 14.1%
24 | O=C1OCC(CO)(CO)N=C1NNc1ccc(Cl)c(Cl)c1 | 8.16%
25 | C=CCN(CC=C)CCCOc1ccccc1C(=O)OC.O=C(O)C(=O)O | -72.4%
26 | CCOC(=O)c1c(-n2c(C)cc(C=C3C(=O)NC(=S)NC3=O)c2C)sc2c1CCCC2 | -5.55%
27 | Cn1c(Cc2ccccc2)nnc1SCc1nc2ccccc2c(=O)[nH]1 | -1.69%

Row | Structure (SMILES) | hERG current change (%, negative = inhibition) at 10uM
28 | Cc1csc(NC(=O)c2ccc(Cl)cc2[N+](=O)[O-])n1 | -64.8%
29 | CC(C)N(C(=O)Cn1cnc2cc([N+](=O)[O-])ccc2c1=O)C(C)C | 7.76%
30 | Cn1c(SCCCC(=O)c2ccc(Br)cc2)nnc1-c1ccncc1 | -70.2%
31 | CCOC(=O)c1cc(-c2ccccc2)sc1NC(=O)COC(=O)c1cccc(S(N)(=O)=O)c1 | 10.2%
32 | O=C(CN1C(=O)S/C(=C\c2ccccc2)C1=O)Nc1cc([N+](=O)[O-])ccc1O | 6.11%
33 | COc1ccc(OC)c(/C=C2\Oc3cc(OCC(=O)N4CC(O)C[C@H]4C(=O)O)ccc3C2=O)c1 (stereo partly drawn) | 4.97%
34 | C(=N\N(c1ccccc1)c1ccccc1)/c1ccc2c(c1)OCO2 | 4.28%
35 | CN1CCC(OC(=O)c2ccc(Cl)cc2Cl)CC1.Cl | -55.9%
36 | COc1ccc(C(=O)N/N=C/c2ccc(OC)c(CN3CCc4cc(OC)c(OC)cc4C3C)c2)cc1 (stereo not drawn) | -76%
37 | O=C1N=C(N2CCOCC2)S/C1=C\c1ccccc1OS(=O)(=O)c1ccccc1 | 0.61%
38 | COc1ccccc1C(=O)Nc1ccccc1SC | -20.3%
39 | CCOC(=O)C(C)NC(=O)c1cn(-c2ccc(OC)cc2)c(=O)c2ccccc12 (stereo not drawn) | 5.7%
40 | Cc1ccc(C2CC(=O)C(C=NCCN3CCN(C(=S)Nc4ccc(F)cc4)CC3)=C(O)C2)cc1 (stereo not drawn) | -58.6%
41 | Cc1cccc[n+]1CCCCCCCCCC[n+]1ccccc1C.[Br-] | 37.8%
42 | CCN1CCN(c2ccc(S(=O)(=O)N3CCOCC3)cc2NC(=O)c2ccccc2SC)CC1 | -60.1%
43 | COc1ccccc1CNC(=O)CNC(=O)[C@@H]1Cc2ccccc2CN1 | 1.14%
44 | COc1ccc(OC)c(NC(=O)CSc2nc3ccccc3c(=O)n2CCNC(C)=O)c1 | -2.83%
45 | CSc1ccc(CN(C)C(=O)C2CCN(C(=O)Nc3ccccc3)CC2)cc1 | -67.4%
46 | COc1cccc(CN2CC(C(=O)NCc3ccc(C)c(F)c3)CCC2=O)c1 (stereo not drawn) | -40.8%
47 | CCCn1c(CN2CCN(C(=O)OCC)CC2)nc2cc(NC(C)=O)ccc21 | 12.8%
48 | NC(=O)COC(=O)c1ccc(-c2ccccc2)cc1 | 14.2%
49 | O=C(O)c1ccc(Cl)c2c1C1C=CCC1C(c1ccccn1)N2 (stereo not drawn) | 7.76%
50 | Cc1ccc(NC(=O)C(c2ccccc2)N2CCN(C(=O)c3ccco3)CC2)cc1Cl (stereo not drawn) | -21.3%
51 | CC(=O)Nc1ccc(NS(=O)(=O)C(F)(F)F)cc1 | 31.2%
52 | CCCN1CCN(C(=O)c2cn(CC(C)C)c(=O)c3cc(OC)c(OC)cc23)CC1 | -41.1%
53 | COc1cccc(C(=O)O/N=C(\N)c2ccccn2)c1 | -2.49%
54 | O=C(CCN1CCN(Cc2ccccc2)CC1)NNC(=O)Cc1ccc(Cl)c(Cl)c1 | -74.7%
